Targets with a hit are over-represented here; the source holds about 8,800 in all. About 0.5% of all pairs of compound and target were hits.
Assays:
Test in all cases: log2 fold change, soluble protein after heating vs DMSO (PISA); higher = thermal stabilisation; K562 lysate, 10 uM; active = over 0.2 and 3.5 SD of the protein, either way, in both replicates (recomputed)
[1] = compound: NCC(=O)Nc1ccc(-n2nc(C(F)(F)F)cc2-c2ccc3c(ccc4ccccc43)c2)cc1
Summary of the method: (§1)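 Quantification was by TMTpro 16plex LC-MS/MS with equalised channel sums, applied to the supernatant after 21,000xg for 90 min. Samples were crude K562 extract at 1 mg/mL protein in PBS pH 7.4 with 1 mM MgCl2, treated with 10 μM compound for 30 min, heated for 3 min across 48°C-58°C, pooled and brought to 0.5% NP-40 at 4°C. Values are log-two fold changes in thermal stability relative to solvent controls, from duplicates.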

vorinostat = compound: O=C(CCCCCCC(=O)Nc1ccccc1)NO [vorinostat]
Summary of the method: as §1

silmitasertib = compound: O=C(O)c1ccc2c(c1)nc(Nc1cccc(Cl)c1)c1ccncc12 [silmitasertib]
Summary of the method: as §1

[2] = compound: O=C1NC(=O)C(c2cnc3ccccn23)=C1c1cn2c3c(cc(F)cc13)CN(C(=O)N1CCCCC1)CC2
Summary of the method: as §1

entospletinib = compound: c1cn2cc(-c3ccc4cn[nH]c4c3)nc(Nc3ccc(N4CCOCC4)cc3)c2n1 [entospletinib]
Summary of the method: as §1

Measured: log2 fold change

DGCR8 (UniProt Q8WYQ5)
active: vorinostat -0.38
inactive: [1] -0.027 | silmitasertib -0.041 | [2] -0.054 | entospletinib -0.066

COX7B (UniProt P24311)
Sequence of UniProt P24311 (P24311 whole entry, looked up): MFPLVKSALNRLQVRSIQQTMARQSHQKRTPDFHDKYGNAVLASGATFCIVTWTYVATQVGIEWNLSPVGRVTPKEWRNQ
inactive: [1] -0.043 | vorinostat 0.081 | silmitasertib 0 | [2] 0 | entospletinib 0.104

DNAJC1 (UniProt Q96KC8)
Sequence of UniProt Q96KC8 (Q96KC8 whole entry, looked up): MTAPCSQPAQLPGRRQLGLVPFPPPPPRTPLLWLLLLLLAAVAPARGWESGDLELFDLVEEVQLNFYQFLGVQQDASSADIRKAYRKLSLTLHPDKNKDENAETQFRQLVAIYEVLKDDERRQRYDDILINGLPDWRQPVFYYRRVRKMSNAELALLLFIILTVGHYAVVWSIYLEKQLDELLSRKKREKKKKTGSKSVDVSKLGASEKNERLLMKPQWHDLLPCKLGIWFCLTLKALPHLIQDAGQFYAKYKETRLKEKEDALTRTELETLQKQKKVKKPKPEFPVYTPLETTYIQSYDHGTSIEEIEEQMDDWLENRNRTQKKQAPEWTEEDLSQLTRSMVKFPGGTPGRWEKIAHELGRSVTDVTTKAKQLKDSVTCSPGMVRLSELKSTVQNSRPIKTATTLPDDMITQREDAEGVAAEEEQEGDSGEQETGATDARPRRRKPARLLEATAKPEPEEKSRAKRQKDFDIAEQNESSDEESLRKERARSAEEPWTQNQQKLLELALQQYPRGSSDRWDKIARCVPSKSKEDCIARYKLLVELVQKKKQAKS
inactive: [1] 0.003 | vorinostat 0.017 | silmitasertib 0.025 | [2] -0.007 | entospletinib -0.032

DOCK8 (UniProt Q8NF50)
active: vorinostat -0.489
inactive: [1] -0.015 | silmitasertib 0.06 | [2] 0.022 | entospletinib -0.052

CYCS (UniProt P99999)
Sequence of UniProt P99999 (P99999 whole entry, looked up): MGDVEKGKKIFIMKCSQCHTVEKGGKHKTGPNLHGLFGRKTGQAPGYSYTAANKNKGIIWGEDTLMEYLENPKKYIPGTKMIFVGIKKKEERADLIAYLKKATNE
inactive: [1] 0.017 | vorinostat 0.114 | silmitasertib -0.004 | [2] 0.033 | entospletinib 0.011

CHURC1 isoform 2 (UniProt Q8WUH1)
Sequence of UniProt Q8WUH1 (Q8WUH1 whole entry, looked up): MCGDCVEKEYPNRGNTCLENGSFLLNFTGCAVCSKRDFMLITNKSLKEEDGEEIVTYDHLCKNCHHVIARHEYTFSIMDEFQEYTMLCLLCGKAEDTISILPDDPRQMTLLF
active: vorinostat 0.285
inactive: [1] -0.048 | silmitasertib -0.039 | [2] -0.043 | entospletinib -0.128

CIB1 (UniProt Q99828)
inactive: [1] -0.027 | vorinostat 0.049 | silmitasertib -0.006 | [2] -0.037 | entospletinib -0.091

CSPP1 (UniProt Q1MSJ5)
inactive: [1] 0.122 | vorinostat 0.085 | silmitasertib -0.027 | [2] 0.043 | entospletinib 0.003

DNA2 (UniProt P51530)
active: vorinostat -0.448
inactive: [1] -0.059 | silmitasertib 0.127 | [2] -0.027 | entospletinib -0.053

DPM1 (UniProt O60762)
inactive: [1] 0.05 | vorinostat -0.01 | silmitasertib -0.016 | [2] -0.011 | entospletinib 0.02

CWC22 (UniProt Q9HCG8)
inactive: [1] -0.012 | vorinostat -0.156 | silmitasertib 0.032 | [2] -0.016 | entospletinib 0.015

CHEK1 (UniProt O14757)
inactive: [1] 0.008 | vorinostat 0.086 | silmitasertib 0.168 | [2] -0.014 | entospletinib 0.009

CYP24A1 (UniProt Q07973)
inactive: [1] 0.187 | vorinostat 0.119 | silmitasertib 0.019 | [2] 0.081 | entospletinib 0.002

CYP51A1 (UniProt Q16850)
inactive: [1] -0.065 | vorinostat 0.017 | silmitasertib -0.084 | entospletinib 0.024
active: [2] 0.864

DDX39A (UniProt O00148)
active: vorinostat -0.383
inactive: [1] 0.017 | silmitasertib 0.017 | [2] 0.036 | entospletinib -0.033

DIAPH1 (UniProt H9KV28)
inactive: [1] -0.002 | vorinostat 0.087 | silmitasertib 0.084 | [2] -0.083 | entospletinib -0.113

DHRS11 (UniProt Q6UWP2)
inactive: [1] -0.006 | silmitasertib -0.014 | [2] 0.02 | entospletinib -0.011
active: vorinostat -0.255

COG7 (UniProt P83436)
active: vorinostat -0.287
inactive: [1] -0.013 | silmitasertib 0.06 | [2] 0.034 | entospletinib 0.033

DCP2 (UniProt Q8IU60)
active: vorinostat -0.446
inactive: [1] -0.02 | silmitasertib -0.033 | [2] 0.085 | entospletinib -0.001

DHCR7 (UniProt Q9UBM7)
inactive: [1] -0.098 | vorinostat -0.022 | silmitasertib 0.03 | [2] -0.004 | entospletinib 0.078

COL12A1 (UniProt Q99715)
Sequence of UniProt Q99715 (Q99715 whole entry, looked up): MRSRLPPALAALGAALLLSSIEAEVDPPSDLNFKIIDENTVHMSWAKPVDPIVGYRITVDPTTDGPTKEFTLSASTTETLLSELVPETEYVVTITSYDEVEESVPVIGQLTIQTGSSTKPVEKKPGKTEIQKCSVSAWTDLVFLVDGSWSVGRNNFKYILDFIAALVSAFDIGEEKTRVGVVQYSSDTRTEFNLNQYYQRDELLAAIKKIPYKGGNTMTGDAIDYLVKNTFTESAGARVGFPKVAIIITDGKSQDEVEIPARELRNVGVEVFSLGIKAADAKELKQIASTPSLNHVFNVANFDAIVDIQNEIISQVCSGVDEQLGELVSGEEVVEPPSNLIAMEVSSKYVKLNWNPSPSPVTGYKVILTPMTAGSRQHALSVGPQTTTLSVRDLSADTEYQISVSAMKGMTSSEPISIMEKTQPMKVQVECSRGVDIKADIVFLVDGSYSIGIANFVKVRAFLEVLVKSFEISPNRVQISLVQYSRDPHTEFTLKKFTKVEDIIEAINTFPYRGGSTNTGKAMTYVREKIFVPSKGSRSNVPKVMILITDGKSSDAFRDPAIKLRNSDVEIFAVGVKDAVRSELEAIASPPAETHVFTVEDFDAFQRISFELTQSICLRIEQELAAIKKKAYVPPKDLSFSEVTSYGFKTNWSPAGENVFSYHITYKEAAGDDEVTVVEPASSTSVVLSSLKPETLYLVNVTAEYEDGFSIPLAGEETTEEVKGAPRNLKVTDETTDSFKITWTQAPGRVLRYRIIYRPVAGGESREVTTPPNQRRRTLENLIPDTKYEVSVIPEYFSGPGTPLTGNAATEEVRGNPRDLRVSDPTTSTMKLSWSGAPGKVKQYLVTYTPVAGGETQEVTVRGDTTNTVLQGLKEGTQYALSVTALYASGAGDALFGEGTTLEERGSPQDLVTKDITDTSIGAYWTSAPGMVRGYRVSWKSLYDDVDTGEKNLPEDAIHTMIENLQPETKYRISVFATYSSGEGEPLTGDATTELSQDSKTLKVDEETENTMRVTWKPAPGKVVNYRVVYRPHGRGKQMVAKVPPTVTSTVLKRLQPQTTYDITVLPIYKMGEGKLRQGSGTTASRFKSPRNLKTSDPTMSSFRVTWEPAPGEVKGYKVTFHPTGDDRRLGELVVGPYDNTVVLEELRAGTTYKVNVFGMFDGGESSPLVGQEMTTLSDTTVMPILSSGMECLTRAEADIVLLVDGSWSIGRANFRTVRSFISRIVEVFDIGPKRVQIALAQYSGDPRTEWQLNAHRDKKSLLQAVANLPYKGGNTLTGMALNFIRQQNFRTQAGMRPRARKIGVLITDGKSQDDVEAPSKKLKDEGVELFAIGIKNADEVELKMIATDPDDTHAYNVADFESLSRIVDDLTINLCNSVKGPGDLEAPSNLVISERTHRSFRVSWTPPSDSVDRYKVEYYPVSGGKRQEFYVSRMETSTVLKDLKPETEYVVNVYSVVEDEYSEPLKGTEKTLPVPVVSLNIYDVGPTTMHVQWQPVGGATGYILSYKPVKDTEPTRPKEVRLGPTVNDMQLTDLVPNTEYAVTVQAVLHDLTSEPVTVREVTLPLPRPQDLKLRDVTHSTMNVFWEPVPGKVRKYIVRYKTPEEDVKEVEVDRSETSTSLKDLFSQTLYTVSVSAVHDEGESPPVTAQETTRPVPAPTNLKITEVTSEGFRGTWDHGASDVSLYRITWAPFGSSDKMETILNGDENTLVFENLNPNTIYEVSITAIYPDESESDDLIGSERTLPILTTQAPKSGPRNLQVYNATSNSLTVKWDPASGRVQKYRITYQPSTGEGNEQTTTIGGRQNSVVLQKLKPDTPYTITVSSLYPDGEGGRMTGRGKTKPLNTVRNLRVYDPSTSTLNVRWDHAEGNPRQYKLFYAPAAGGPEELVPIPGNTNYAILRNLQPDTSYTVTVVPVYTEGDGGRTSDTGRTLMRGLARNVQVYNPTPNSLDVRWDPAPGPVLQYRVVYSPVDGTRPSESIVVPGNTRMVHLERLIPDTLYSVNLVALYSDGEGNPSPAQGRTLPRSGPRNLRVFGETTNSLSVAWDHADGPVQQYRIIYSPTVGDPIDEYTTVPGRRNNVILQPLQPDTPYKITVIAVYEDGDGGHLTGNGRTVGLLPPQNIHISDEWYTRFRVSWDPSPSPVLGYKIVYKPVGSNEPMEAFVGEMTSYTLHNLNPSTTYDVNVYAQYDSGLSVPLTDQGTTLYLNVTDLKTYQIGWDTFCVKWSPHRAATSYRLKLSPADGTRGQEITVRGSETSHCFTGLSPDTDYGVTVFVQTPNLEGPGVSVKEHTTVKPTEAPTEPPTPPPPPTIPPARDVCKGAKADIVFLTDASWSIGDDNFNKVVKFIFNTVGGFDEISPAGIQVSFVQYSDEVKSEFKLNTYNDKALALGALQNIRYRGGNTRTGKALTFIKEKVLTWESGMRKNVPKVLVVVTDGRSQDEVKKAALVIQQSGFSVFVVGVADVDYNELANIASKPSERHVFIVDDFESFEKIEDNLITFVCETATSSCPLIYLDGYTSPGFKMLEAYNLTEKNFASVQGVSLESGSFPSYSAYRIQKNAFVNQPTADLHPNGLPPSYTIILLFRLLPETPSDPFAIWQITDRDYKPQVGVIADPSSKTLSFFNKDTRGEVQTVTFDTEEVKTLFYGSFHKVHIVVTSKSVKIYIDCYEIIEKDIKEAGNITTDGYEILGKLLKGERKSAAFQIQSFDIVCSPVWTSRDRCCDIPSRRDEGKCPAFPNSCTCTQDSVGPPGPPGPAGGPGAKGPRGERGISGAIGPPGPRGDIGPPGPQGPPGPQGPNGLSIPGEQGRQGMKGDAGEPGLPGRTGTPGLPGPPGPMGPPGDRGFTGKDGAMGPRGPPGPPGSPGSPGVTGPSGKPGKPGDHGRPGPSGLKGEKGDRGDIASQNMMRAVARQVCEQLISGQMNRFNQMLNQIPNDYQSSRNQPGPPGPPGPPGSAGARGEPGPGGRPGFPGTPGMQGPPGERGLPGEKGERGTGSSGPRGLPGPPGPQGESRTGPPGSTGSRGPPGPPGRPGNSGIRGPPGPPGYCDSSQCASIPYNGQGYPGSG
inactive: [1] 0.29 | vorinostat 0.037 | silmitasertib -0.079 | [2] 0.908 | entospletinib -0.036

DDAH1 (UniProt O94760)
inactive: [1] -0.076 | vorinostat 0.07 | silmitasertib -0.035 | [2] 0.017 | entospletinib -0.014

CSNK1A1 (UniProt P48729)
inactive: [1] 0.001 | silmitasertib 0.088 | [2] -0.044 | entospletinib 0.017
active: vorinostat -0.276

CLUH, A0A494C0R8
inactive: [1] -0.115 | vorinostat 0.028 | silmitasertib 0.069 | [2] 0.033 | entospletinib 0.033

COMT (UniProt P21964)
Sequence of UniProt P21964 (P21964 whole entry, looked up): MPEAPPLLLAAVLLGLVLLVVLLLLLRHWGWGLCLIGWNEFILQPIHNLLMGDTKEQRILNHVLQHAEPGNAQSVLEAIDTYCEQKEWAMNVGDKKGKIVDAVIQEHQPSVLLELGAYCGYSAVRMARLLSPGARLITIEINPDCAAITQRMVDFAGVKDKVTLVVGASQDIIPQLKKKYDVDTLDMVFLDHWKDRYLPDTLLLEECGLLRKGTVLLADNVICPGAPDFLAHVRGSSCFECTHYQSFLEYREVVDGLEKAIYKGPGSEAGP
inactive: [1] -0.106 | silmitasertib 0.04 | [2] 0.007 | entospletinib 0.015
active: vorinostat -0.294

CKAP5 (UniProt Q14008)
active: vorinostat -0.269
inactive: [1] -0.013 | silmitasertib 0.011 | [2] 0.002 | entospletinib 0.005

CNP (UniProt P09543)
active: vorinostat -0.298
inactive: [1] -0.017 | silmitasertib -0.001 | [2] 0.059 | entospletinib 0.017

DERA (UniProt Q9Y315)
inactive: [1] -0.015 | vorinostat 0.063 | silmitasertib -0.003 | [2] 0.018 | entospletinib 0

CNST (UniProt Q6PJW8)
inactive: [1] 0.051 | vorinostat 0.056 | silmitasertib -0.028 | [2] -0.067 | entospletinib -0.024

DMXL1 (UniProt Q9Y485)
active: vorinostat -0.237
inactive: [1] 0.022 | silmitasertib 0.044 | [2] -0.013 | entospletinib 0.022

COPZ1 isoform 4 (UniProt P61923)
inactive: [1] -0.068 | vorinostat 0.188 | silmitasertib -0.032 | [2] 0.163 | entospletinib -0.025

DHFR (UniProt P00374)
inactive: [1] -0.045 | vorinostat -0.214 | silmitasertib 0.133 | [2] 0 | entospletinib 0.002

DEF6 (UniProt Q9H4E7)
active: vorinostat -0.416
inactive: [1] 0.085 | silmitasertib 0.032 | [2] -0.045 | entospletinib 0.022

CNDP2 (UniProt Q96KP4)
inactive: [1] 0.023 | vorinostat 0.133 | silmitasertib -0.025 | [2] -0.008 | entospletinib 0.01

DNAJC3 (UniProt Q13217)
inactive: [1] -0.029 | vorinostat 0.064 | silmitasertib 0.017 | [2] 0.033 | entospletinib 0

CKS1B (UniProt P61024)
inactive: [1] -0.059 | vorinostat 0.115 | silmitasertib -0.004 | [2] -0.076 | entospletinib -0.021

DNAAF5 (UniProt Q86Y56)
active: vorinostat -0.313
inactive: [1] 0.029 | silmitasertib 0.129 | [2] 0.02 | entospletinib -0.012

DAZAP1 (UniProt Q96EP5)
inactive: [1] 0.032 | vorinostat -0.031 | silmitasertib 0.014 | [2] 0.032 | entospletinib -0.001

CNNM2 (UniProt Q9H8M5)
Sequence of UniProt Q9H8M5 (Q9H8M5 whole entry, looked up): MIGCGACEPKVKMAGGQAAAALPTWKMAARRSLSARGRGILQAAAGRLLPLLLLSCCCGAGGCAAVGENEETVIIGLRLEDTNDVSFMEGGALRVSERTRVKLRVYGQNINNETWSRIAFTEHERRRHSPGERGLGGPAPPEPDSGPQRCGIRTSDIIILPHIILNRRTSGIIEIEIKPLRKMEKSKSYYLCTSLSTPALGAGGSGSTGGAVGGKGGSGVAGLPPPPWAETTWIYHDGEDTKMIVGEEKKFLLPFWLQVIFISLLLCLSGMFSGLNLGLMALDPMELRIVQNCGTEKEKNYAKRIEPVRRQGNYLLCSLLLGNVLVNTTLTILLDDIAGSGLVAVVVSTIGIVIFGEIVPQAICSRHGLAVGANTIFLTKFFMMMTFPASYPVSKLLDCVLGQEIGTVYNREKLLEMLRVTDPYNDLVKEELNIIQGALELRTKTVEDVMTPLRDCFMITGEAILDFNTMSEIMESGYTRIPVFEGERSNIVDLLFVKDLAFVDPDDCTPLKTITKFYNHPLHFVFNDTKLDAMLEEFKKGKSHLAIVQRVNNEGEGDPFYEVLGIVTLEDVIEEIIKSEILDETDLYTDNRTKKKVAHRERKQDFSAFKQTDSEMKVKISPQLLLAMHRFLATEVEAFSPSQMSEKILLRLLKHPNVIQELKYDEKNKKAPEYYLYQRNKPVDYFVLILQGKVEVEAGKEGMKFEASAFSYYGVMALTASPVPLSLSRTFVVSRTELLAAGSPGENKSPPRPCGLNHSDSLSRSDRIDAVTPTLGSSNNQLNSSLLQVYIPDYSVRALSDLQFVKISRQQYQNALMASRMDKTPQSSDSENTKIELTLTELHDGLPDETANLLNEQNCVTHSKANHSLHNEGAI
inactive: [1] 0.001 | vorinostat 0.068 | silmitasertib 0.065 | [2] 0.051 | entospletinib -0.073

CUL1 (UniProt Q13616)
inactive: [1] 0.001 | vorinostat 0.072 | silmitasertib 0.006 | [2] -0.007 | entospletinib 0.009

DLGAP5 (UniProt Q15398)
inactive: [1] -0.008 | silmitasertib -0.002 | [2] -0.006 | entospletinib -0.004
active: vorinostat -0.252

DCTN1 isoform 4 (UniProt Q14203)
inactive: [1] 0.144 | vorinostat -0.143 | silmitasertib -0.027 | [2] 0.011 | entospletinib -0.085
